# The entries come from a sample that favours hits as a whole.
# Pf Dd2 growth – blocks in vitro growth of P. falciparum Dd2; P. falciparum Dd2 growth, SYBR Green, 72 h; Potency, µM (series often up to 28.9 µM), without a hit: at the top dose activity, negative = inhibition, hits mostly inhibitors; actives 4.3% (n = 120,000); AID 1347417; active = well fitted inhibition curve with a large enough effect;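 also: plate controls were DMSO vehicle for no effect and reference drug for full effect; nearly all actives have a fitted effect of over 65% in size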
#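 Infected erythrocytes (Dd2, 0.3% parasitemia, 2.5% hematocrit final) are added to compound in RPMI-1640/Albumax II medium, grown 72 h at 37C in low oxygen, then lysed with saponin/Triton-X containing SYBR Green and read by fluorescence.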
# Numbers without * were called inactive; i = inactive; [ ] = another dose, or the depositor's remark. Potency is read from the fitted curve at half-maximal effect.
SMILES,Pf Dd2 growth
O=C(NCCc1cccs1)c1ccc(Cn2c(SCc3ccccc3)nc3cccnc32)cc1,11µM*
Cn1cc(C(=O)NCC2CN(C(=O)c3ccccc3)CC23CN(c2ccccc2)C3)cn1 (centres undefined),i
CN1CCCC1c1nc(C2CN(C(=O)c3cccn3C)C2)no1 (centres undefined),-8%
Cc1ccc(-c2nnc(C3CN(C(=O)c4ccc(F)c(F)c4)CC34CCOCC4)o2)cc1 (centres undefined),2%
Cn1cc(-c2ccccc2F)c2nc(COc3ccc(C(=O)O)cc3)cn2c1=O,-14%[44.1 µM]
COc1ccc(NC(=O)c2ccc(-c3cccc(Cl)c3C)o2)cc1,10%
O=C(c1ccccc1Cl)N1CCN(CCc2ccccn2)CC1,3.5µM*
CN1CCN([C@H]2CCN(Cc3cccs3)C[C@H]2CCC(=O)O)CC1,5%
CC(=O)N1Cc2ccccc2CC2(CCN(Cc3cccnc3)C2)C1 (centres undefined),-12%
Cc1cccc(-c2nc(CN3C(=O)CN=C(c4ccccc4)c4ccccc43)c(C)o2)c1,-22%
COc1cccc(CN2C(=O)C3(SCC(=O)N3c3cc(C)cc(C)c3)c3ccccc32)c1 (centres undefined),i
O=C(CN1CCCc2nc(C3CC3)ncc2C1=O)NCCN1CCOCC1,43%
CCN(CC)c1cc2c(cc1F)c(=O)c(S(=O)(=O)c1ccc(OC)cc1)cn2Cc1ccccc1,13µM*
Cc1cccc(C(=O)N2CCc3cc(CNS(=O)(=O)c4cccs4)ccc32)c1,i
COc1cccc(CN2CC(Oc3ccccc3C(=O)NC3CC3)C2)n1,4µM*
COCCOc1ccc2c(n1)CCN(C(=O)C1CCCC1)C2,i
COc1cccc(-c2nc3cnccn3c2NCCC(=O)NC2CCCCCC2)c1,i
COc1ccc(CN2CC[C@H]3COC(=O)N3c3ccccc3C2)cc1,i
O=C(c1ccc(CS(=O)(=O)c2c(Cl)cccc2Cl)o1)N1CCN(c2ccccc2)CC1,11µM*
CCc1ccc(-c2nc3c(c(SCc4ccccc4F)n2)Cc2c(CO)cnc(C)c2O3)cc1,-10%
C=CCN(C)C(=O)C[C@@H]1c2nc(NC(=O)c3cccs3)sc2C[C@@H]2[C@](C)(CO)[C@H](O)CC[C@]21C,11µM*
Cc1ccc(Cl)cc1N1CCN(CCCNC(=O)c2ccc3nc(N4CCCCC4)sc3c2)CC1,i
CN(CC1(C)CCOCC1)C(=O)c1c(F)cccc1Cl,-19%
Cn1cnnc1-c1nn(C)c2c1CN(C(=O)c1n[nH]c(=O)c3ccccc13)CC2,12%
Cc1nc(N2CCCC2)ncc1C(=O)Nc1ccc(OC(F)(F)F)cc1,i
SMILES,Pf Dd2 growth
COc1ccccc1NC(=O)c1cc2c(N3CCSCC3)nc(C)cn2n1,-2%
Cc1ccc(Nc2nc3ccc(C(=O)c4ccccc4)cc3n3c(C)nnc23)c(C)c1,i
Cc1ccc(-n2nc3n(c2=O)CCN([S+](C)(=O)[O-])C3)cc1,-12%[44.1 µM]
O=C(NC1CC1)[C@@H]1C[C@H](Oc2cccnc2)CN1C(=O)c1nccc2ccccc12,5%
CCN1c2cc(C(=O)Nc3ccc(N(C)C)cc3)ccc2C(=O)N2CCCCC21 (centres undefined),i
O=C1CCCCC(C(=O)NCCc2ccncc2)N1 (centres undefined),10%
COCc1ccc2c(c1)c(OC(C)(C)C(=O)NC1CC1)nn2Cc1ccccc1,i
C=CCS(=O)(=O)NCc1cccnc1N1CCN(c2ccccc2OC)CC1,-3%
O=C(NCc1ccc(Cl)cc1)c1cc2ccc3cccnc3c2[nH]1,-17%
CCOc1cccc(CC(=O)NCc2ccc3c(c2)CCN3C(=O)c2cccc(C)c2)c1OCC,-14%
CCOc1ccc(NC(=O)Cn2c(-c3cnccn3)nc(C)c(C)c2=O)cc1,i
CN(Cc1ccc(-c2ccccc2)cc1)Cc1cccnc1,4µM*
COCCNc1ncc(-c2cccc(N[S+](C)(=O)[O-])c2)c2c1OCC2,10%[44.1 µM]
CCCC(=O)N1Cc2ccccc2CC2(CCN(Cc3ccc(NC(C)=O)cc3)C2)C1 (centres undefined),-27%
CCc1ccc(NC(=O)CC2C(=O)N(c3ccc(C)cc3)C(=O)N2CCc2ccncc2)cc1 (centres undefined),6.3µM*
COCc1cc(CNC(=O)c2cn(C3CCC(N)CC3)nn2)[nH]n1 (centres undefined),8%
O=C(c1ccc2c(c1)N(Cc1ccc(Cl)cc1)C(=O)c1ccccc1S2(=O)=O)N1CCc2ccccc21,i
CC(C)NC(=O)C1COC2(CCN(C(=O)CC(C)(C)C)CC2)N1C(=O)c1ccccc1 (centres undefined),-25%
CC(C)(CN1CCC(Cc2ccc(C(=O)O)cc2)C1)N1CCOCC1 (centres undefined),-9%
NCc1cccc(-c2ccccc2F)c1,11µM*
COCCOCC(=O)N1CC[C@H]2C(=O)NCCCCCCN(Cc3ccncc3)[C@@H]2C1,10%
Cc1ccc(Cl)cc1N1CCN(C(=O)c2cc3ccc4cccnc4c3[nH]2)CC1,-2%
N#Cc1ccc(S(=O)(=O)N2CCCCCCNC(=O)[C@@H]3CCCC[C@@H]32)cc1,6%
O=C(NCc1ccccc1)c1ccccc1OC1CN(Cc2ccsc2)C1,4µM*
COc1ccc(NC(=O)c2cnc3c(c2)N(c2ccccc2OC)CCC3)cn1,6.3µM*
SMILES,Pf Dd2 growth
Cc1ccc2c(c1)c(=O)c(C(=O)c1ccncc1)cn2CC(=O)Nc1ccccc1Cl,i
COc1ccc(-c2nc(C)c(C)cc2C#N)c2cccnc12,-1%
CCOc1ccccc1C1NC(=O)N(CC(=O)Nc2cccc(F)c2)C2=C1C(=O)OC2 (centres undefined),-24%
CC(C)CC1=NC2(CCN(C(=O)c3cccc(N(C)C)c3)CC2)C(=O)N1,-2%
Cc1cc(C)c(NC(=O)Cn2c(=O)n(Cc3ccc(C(=O)NCc4ccc5c(c4)OCO5)cc3)c(=O)c3ccccc32)c(C)c1,i
COc1ccc(N2Cc3c(NC4CCCC4)ncnc3N(C)CC2=O)cc1,-1%
CCc1cccc2c(C(CC(=O)NCCOC)c3ccc(OC)c(OC)c3)c[nH]c12 (centres undefined),-20%
CCCCn1cc(S(=O)(=O)c2ccccc2)c(=O)c2cc(F)c(N3CCN(CCC)CC3)cc21,-10%
Cc1nccn1C(C)CN1C(=O)NC2(CCNCC2)C1=O (centres undefined),-2%
COC(=O)C(C)Sc1ncnc2c1c(-c1ccccc1)cn2-c1ccc(F)cc1 (centres undefined),5.6µM*
CCCOc1cc(C)c2c(c1C)C[C@H](C(C)C(=O)N1CCC(O)CC1)CC2 (some centres undefined),i
Cc1nc(CN2Cc3nc(Nc4ccc(C(F)(F)F)cc4)ccc3OCC2=O)cs1,11µM*
CC1=Nc2cc(C(=O)NC(C)C)ccc2Sc2ccc(C)cc21,11µM*
CCc1nc2c(c(-c3ccc(OC)cc3)n1)CCN(C(=O)c1ccccn1)CC2,19%
C[S+](=O)([O-])c1ccc(-c2nccc3c(=O)cc(-c4cccnc4)oc23)cc1,-8%[44.1 µM]
COc1ccc(C(=O)NC2CCN(c3cc(-c4ccc(Cl)cc4)[nH]n3)C2)cc1F (centres undefined),i
COc1cccc(N2C(=O)NC(=NC3CCCCC3)C23CCCN(C(=O)c2ccc(C)cc2)C3)c1 (centres undefined),13%
Cc1ccc(S(=O)(=O)Cc2ccc(C(=O)N3CCN(c4cccc(C)c4C)CC3)o2)cc1,-10%
COc1cc2c(cc1OC)C(CNC(=O)c1ccc(Cl)cc1)N(C(=O)Nc1cccc(F)c1)CC2 (centres undefined),-3%
COc1ccc(Cl)cc1NC(=O)c1c(NCc2cccnc2)sc2c1CCC(C)C2 (centres undefined),8.9µM*
